{
  "source": "PubChem BioAssay (Tox21)",
  "key": {"[1]": {"target": "Cytochrome P450 2C9 (Homo sapiens) (UniProt P11712)", "sequence (P11712 whole entry, looked up)": "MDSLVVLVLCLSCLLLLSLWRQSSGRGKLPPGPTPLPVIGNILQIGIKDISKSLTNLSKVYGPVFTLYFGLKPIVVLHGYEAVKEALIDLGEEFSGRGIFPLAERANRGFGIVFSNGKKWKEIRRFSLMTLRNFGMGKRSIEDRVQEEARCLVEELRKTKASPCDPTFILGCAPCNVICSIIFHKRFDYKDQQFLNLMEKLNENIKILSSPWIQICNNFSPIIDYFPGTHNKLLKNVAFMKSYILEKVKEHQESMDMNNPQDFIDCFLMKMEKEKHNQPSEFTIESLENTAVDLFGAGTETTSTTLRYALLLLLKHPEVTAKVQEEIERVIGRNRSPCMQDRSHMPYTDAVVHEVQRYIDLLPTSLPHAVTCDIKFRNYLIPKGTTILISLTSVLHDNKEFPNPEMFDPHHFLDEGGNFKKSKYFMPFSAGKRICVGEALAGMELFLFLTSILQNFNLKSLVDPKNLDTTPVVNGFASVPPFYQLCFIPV", "assay": "Cytochrome P450 Family 2 Subfamily C Member 9 (CYP2C9) small molecule antagonists: luciferase reporter qHTS assay (AID 1671198)", "settings": "P450-Glo CYP2C9 enzyme assay, luciferin luminescence; series mostly up to 115 µM", "method_in_brief": "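Enzyme-substrate mix preincubated with compound 10 min at room temperature; reaction started with NADPH regeneration solution, 1 h 37C. Luminescent luciferin product read after 20 min detection reagent.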"}, "[2]": {"target": "Cytochrome P450 1A2 (Homo sapiens) (UniProt P05177)", "sequence (P05177 whole entry, looked up)": "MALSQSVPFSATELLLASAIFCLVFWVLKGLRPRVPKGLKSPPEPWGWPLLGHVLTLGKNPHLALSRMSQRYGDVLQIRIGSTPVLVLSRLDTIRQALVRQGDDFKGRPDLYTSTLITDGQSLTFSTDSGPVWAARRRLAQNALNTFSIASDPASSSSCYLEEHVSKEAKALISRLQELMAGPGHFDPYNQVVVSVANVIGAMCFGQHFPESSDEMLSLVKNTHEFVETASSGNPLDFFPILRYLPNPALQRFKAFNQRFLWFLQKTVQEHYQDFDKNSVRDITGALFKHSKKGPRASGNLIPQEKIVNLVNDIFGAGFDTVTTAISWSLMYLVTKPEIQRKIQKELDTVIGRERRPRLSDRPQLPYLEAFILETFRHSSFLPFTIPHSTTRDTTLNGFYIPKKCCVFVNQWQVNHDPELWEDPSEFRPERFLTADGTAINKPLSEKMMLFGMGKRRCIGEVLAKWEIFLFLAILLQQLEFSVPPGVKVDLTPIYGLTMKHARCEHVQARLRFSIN", "assay": "Cytochrome P450 Family 1 Subfamily A Member 2 (CYP1A2) small molecule antagonists: luciferase reporter qHTS assay (AID 1671199)", "settings": "P450-Glo CYP1A2 enzyme, luciferin luminescence, 1 h; series mostly up to 53 µM", "method_in_brief": "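Compounds were incubated with CYP1A2 and a luminogenic proluciferin substrate for 10 min at room temperature before the reaction was started with NADPH regeneration solution. After 1 h, detection reagent was added and light output, proportional to CYP activity, was recorded.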"}, "[3]": {"target": "Voltage-gated inwardly rectifying potassium channel KCNH2 (Homo sapiens) (UniProt Q12809)", "sequence (Q12809 whole entry, looked up)": "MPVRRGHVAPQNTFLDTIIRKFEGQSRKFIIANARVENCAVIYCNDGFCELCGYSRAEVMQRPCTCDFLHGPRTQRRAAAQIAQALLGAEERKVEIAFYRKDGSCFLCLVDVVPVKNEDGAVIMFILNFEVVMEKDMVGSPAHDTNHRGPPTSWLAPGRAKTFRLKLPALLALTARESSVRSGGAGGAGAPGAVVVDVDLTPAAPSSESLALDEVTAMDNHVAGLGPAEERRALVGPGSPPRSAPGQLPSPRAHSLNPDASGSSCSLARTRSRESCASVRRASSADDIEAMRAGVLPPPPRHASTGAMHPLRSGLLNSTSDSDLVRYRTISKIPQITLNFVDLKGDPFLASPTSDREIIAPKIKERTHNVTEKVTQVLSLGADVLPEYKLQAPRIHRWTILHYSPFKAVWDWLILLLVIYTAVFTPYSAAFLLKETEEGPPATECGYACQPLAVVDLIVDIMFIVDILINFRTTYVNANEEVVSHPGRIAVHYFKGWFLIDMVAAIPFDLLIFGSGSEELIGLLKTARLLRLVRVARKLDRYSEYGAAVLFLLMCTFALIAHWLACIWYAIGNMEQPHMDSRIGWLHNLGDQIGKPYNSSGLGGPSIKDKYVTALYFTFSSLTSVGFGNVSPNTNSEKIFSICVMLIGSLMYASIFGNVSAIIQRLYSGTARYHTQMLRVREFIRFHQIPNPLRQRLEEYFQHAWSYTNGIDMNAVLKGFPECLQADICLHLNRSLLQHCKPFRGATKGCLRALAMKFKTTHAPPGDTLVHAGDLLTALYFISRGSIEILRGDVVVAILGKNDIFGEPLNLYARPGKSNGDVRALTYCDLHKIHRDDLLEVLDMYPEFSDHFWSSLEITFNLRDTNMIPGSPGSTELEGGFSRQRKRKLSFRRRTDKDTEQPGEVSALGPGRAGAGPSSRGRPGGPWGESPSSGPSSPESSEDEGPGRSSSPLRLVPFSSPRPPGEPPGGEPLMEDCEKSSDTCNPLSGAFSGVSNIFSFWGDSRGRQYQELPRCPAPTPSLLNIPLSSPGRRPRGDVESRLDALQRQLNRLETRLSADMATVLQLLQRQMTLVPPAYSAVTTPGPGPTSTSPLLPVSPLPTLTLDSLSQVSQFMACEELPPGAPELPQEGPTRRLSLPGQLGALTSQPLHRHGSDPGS", "assay": "Human Ether-a-go-go-Related Gene (hERG) channel small molecule antagonists: fluorescence cell-based qHTS assay (AID 1671200)", "settings": "hERG-U2OS cells, FluxOR thallium flux fluorescence; series mostly up to 76.8 µM", "method_in_brief": "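Thallium served as the potassium surrogate; its influx into dye-loaded U2OS cells carrying the channel was measured by fluorescence over 2 min.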"}},
  "note": "Inconclusive results are not listed. Active and inactive are the calls of the source. The call rests on the fitted dose curve; in most records, active means well fitted curve in the direction sought with a large enough effect in the repeat runs; inconclusive means weak or mixed curves; inactive means no such curve, though single readings can be large; an effect the other way counts as inactive or inconclusive. Further: nearly all actives have a fitted effect of over 50% in size. Potency means the concentration at half of the fitted maximal effect.",
  "data": [
    {"smiles": "CCN(CC)CCOC(=O)C(c1ccccc1)C1CCCCC1", "note": "(stereo not given)", "values": [
      {"measurement": "Potency", "setting": "[1]", "value": "inactive"},
      {"measurement": "Potency", "setting": "[2]", "value": "3.63 µM (active)"}
    ]},
    {"smiles": "COC(=O)C1=C(C)NC(COC(N)=O)=C(C(=O)OC(C)C)C1c1cccc(Cl)c1Cl", "note": "(stereo not given)", "values": [
      {"measurement": "Potency", "setting": "[1]", "value": "8.71 µM (active)"}
    ]},
    {"smiles": "COc1cc2nc(Cl)nc(N)c2cc1OC", "values": [
      {"measurement": "Potency", "setting": "[1]", "value": "inactive"},
      {"measurement": "Potency", "setting": "[2]", "value": "2.75 µM (active)"},
      {"measurement": "Potency", "setting": "[3]", "value": "inactive"}
    ]},
    {"smiles": "CCCCC/C=C\\C/C=C\\CCCCCCCC(=O)NC(C)c1ccccc1", "note": "(stereo not given)", "values": [
      {"measurement": "Potency", "setting": "[1]", "value": "2.45 µM (active)"},
      {"measurement": "Potency", "setting": "[2]", "value": "inactive"}
    ]},
    {"smiles": "COc1ccnc(CS(=O)c2nc3ccc(OC(F)F)cc3[nH]2)c1OC", "note": "(stereo not given)", "values": [
      {"measurement": "Potency", "setting": "[1]", "value": "34.7 µM (active)"},
      {"measurement": "Potency", "setting": "[2]", "value": "17.4 µM (active)"}
    ]},
    {"smiles": "CCCCNc1ccc(C(=O)OCCOCCOCCOCCOCCOCCOCCOCCOCCOC)cc1", "values": [
      {"measurement": "Potency", "setting": "[1]", "value": "12.3 µM (active)"},
      {"measurement": "Potency", "setting": "[2]", "value": "inactive"},
      {"measurement": "Potency", "setting": "[3]", "value": "inactive"}
    ]},
    {"smiles": "O=C(Nc1ccc(S(=O)(=O)N2CCOCC2)cc1)c1cc(Cl)ccc1NS(=O)(=O)c1ccc(Cl)s1", "values": [
      {"measurement": "Potency", "setting": "[1]", "value": "0.0436 µM (active)"},
      {"measurement": "Potency", "setting": "[2]", "value": "inactive"},
      {"measurement": "Potency", "setting": "[3]", "value": "inactive"}
    ]},
    {"smiles": "C[C@@H]1C[C@H]2[C@@H]3CCC4=CC(=O)C=C[C@]4(C)[C@@]3(F)[C@@H](O)C[C@]2(C)[C@@]1(O)C(=O)COC(=O)c1ccncc1", "values": [
      {"measurement": "Potency", "setting": "[1]", "value": "7.76 µM (active)"},
      {"measurement": "Potency", "setting": "[2]", "value": "inactive"},
      {"measurement": "Potency", "setting": "[3]", "value": "inactive"}
    ]},
    {"smiles": "CCN(CC)c1ccc(C(=C2C=CC(=[N+](CC)CC)C=C2)c2cc(S(=O)(=O)O)ccc2S(=O)(=O)[O-])cc1", "values": [
      {"measurement": "Potency", "setting": "[1]", "value": "15.5 µM (active)"},
      {"measurement": "Potency", "setting": "[2]", "value": "17.4 µM (active)"},
      {"measurement": "Potency", "setting": "[3]", "value": "inactive"}
    ]},
    {"smiles": "COc1cc(Cl)ccc1Oc1ccc(Cl)cc1Cl", "values": [
      {"measurement": "Potency", "setting": "[1]", "value": "19.5 µM (active)"},
      {"measurement": "Potency", "setting": "[2]", "value": "12.3 µM (active)"},
      {"measurement": "Potency", "setting": "[3]", "value": "inactive"}
    ]},
    {"smiles": "CCCCC1=NC2(CCCC2)C(=O)N1Cc1ccc(-c2ccccc2-c2nn[nH]n2)cc1", "values": [
      {"measurement": "Potency", "setting": "[1]", "value": "17.4 µM (active)"},
      {"measurement": "Potency", "setting": "[2]", "value": "inactive"}
    ]},
    {"smiles": "OCCN1CCN(CCCN2c3ccccc3C=Cc3ccccc32)CC1", "values": [
      {"measurement": "Potency", "setting": "[1]", "value": "inactive"},
      {"measurement": "Potency", "setting": "[2]", "value": "inactive"}
    ]},
    {"smiles": "O=C(CS)Nc1ccccc1", "values": [
      {"measurement": "Potency", "setting": "[1]", "value": "13.8 µM (active)"}
    ]},
    {"smiles": "CC(C)Cc1ccc(C(C)C(=O)OCc2ccccn2)cc1", "note": "(stereo not given)", "values": [
      {"measurement": "Potency", "setting": "[1]", "value": "7.76 µM (active)"},
      {"measurement": "Potency", "setting": "[2]", "value": "32.3 µM (active)"}
    ]},
    {"smiles": "OC(C#CCN1CCCC1)(c1ccccc1)c1ccccc1", "values": [
      {"measurement": "Potency", "setting": "[1]", "value": "15.5 µM (active)"},
      {"measurement": "Potency", "setting": "[2]", "value": "inactive"}
    ]},
    {"smiles": "CN1CCC(=C2c3ccccc3Sc3ccccc32)CC1", "values": [
      {"measurement": "Potency", "setting": "[1]", "value": "inactive"},
      {"measurement": "Potency", "setting": "[2]", "value": "inactive"},
      {"measurement": "Potency", "setting": "[3]", "value": "12 µM (active)"}
    ]},
    {"smiles": "Cc1cccc(C)c1OCC(=O)N[C@@H](Cc1ccccc1)[C@@H](O)C[C@H](Cc1ccccc1)NC(=O)[C@H](C(C)C)N1CCCNC1=O", "values": [
      {"measurement": "Potency", "setting": "[1]", "value": "13.8 µM (active)"},
      {"measurement": "Potency", "setting": "[2]", "value": "inactive"}
    ]},
    {"smiles": "O=C(NCCO[N+](=O)[O-])c1cccnc1", "values": [
      {"measurement": "Potency", "setting": "[1]", "value": "inactive"},
      {"measurement": "Potency", "setting": "[2]", "value": "inactive"},
      {"measurement": "Potency", "setting": "[3]", "value": "inactive"}
    ]},
    {"smiles": "Cc1c(N)cccc1[N+](=O)[O-]", "values": [
      {"measurement": "Potency", "setting": "[1]", "value": "inactive"},
      {"measurement": "Potency", "setting": "[2]", "value": "32.2 µM (active)"},
      {"measurement": "Potency", "setting": "[3]", "value": "inactive"}
    ]},
    {"smiles": "COc1cc2c(cc1OC)C(C(C(=O)N(CCc1ccc(OC)c(OC)c1OC)CCc1ccc(OC)c(OC)c1OC)c1ccccc1)=NCC2", "note": "(stereo not given)", "values": [
      {"measurement": "Potency", "setting": "[1]", "value": "11 µM (active)"},
      {"measurement": "Potency", "setting": "[2]", "value": "inactive"}
    ]},
    {"smiles": "COc1ccc2cccc(CCNC(C)=O)c2c1", "values": [
      {"measurement": "Potency", "setting": "[1]", "value": "15.5 µM (active)"},
      {"measurement": "Potency", "setting": "[2]", "value": "4.9 µM (active)"},
      {"measurement": "Potency", "setting": "[3]", "value": "inactive"}
    ]},
    {"smiles": "CCOc1ccc(N)c([N+](=O)[O-])c1", "values": [
      {"measurement": "Potency", "setting": "[1]", "value": "63.3 µM (active)"},
      {"measurement": "Potency", "setting": "[2]", "value": "1.78 µM (active)"},
      {"measurement": "Potency", "setting": "[3]", "value": "inactive"}
    ]},
    {"smiles": "CCC(=O)O[C@]1(C(=O)CCl)[C@@H](C)C[C@H]2[C@@H]3CCC4=CC(=O)C=C[C@]4(C)[C@@]3(F)[C@@H](O)C[C@@]21C", "values": [
      {"measurement": "Potency", "setting": "[1]", "value": "30.9 µM (active)"},
      {"measurement": "Potency", "setting": "[2]", "value": "inactive"}
    ]},
    {"smiles": "O=C(Cl)c1cc(C(=O)Cl)cc(C(=O)Cl)c1", "values": [
      {"measurement": "Potency", "setting": "[1]", "value": "28.3 µM (active)"},
      {"measurement": "Potency", "setting": "[2]", "value": "39.9 µM (active)"}
    ]},
    {"smiles": "S=C([S-])NCCNC(=S)[S-].[Mn+2]", "values": [
      {"measurement": "Potency", "setting": "[1]", "value": "11.2 µM (active)"},
      {"measurement": "Potency", "setting": "[2]", "value": "25.2 µM (active)"},
      {"measurement": "Potency", "setting": "[3]", "value": "inactive"}
    ]},
    {"smiles": "c1ccc(CNCCNCc2ccccc2)cc1", "values": [
      {"measurement": "Potency", "setting": "[1]", "value": "inactive"}
    ]},
    {"smiles": "O=C1[C@H]2CCCC[C@H]2C(=O)N1CCCCN1CCN(c2nsc3ccccc23)CC1", "values": [
      {"measurement": "Potency", "setting": "[1]", "value": "inactive"},
      {"measurement": "Potency", "setting": "[2]", "value": "inactive"}
    ]},
    {"smiles": "CCCCc1nc2cccnc2n1Cc1ccc(-c2ccccc2-c2nnn[nH]2)cc1", "values": [
      {"measurement": "Potency", "setting": "[1]", "value": "0.356 µM (active)"},
      {"measurement": "Potency", "setting": "[2]", "value": "44.8 µM (active)"},
      {"measurement": "Potency", "setting": "[3]", "value": "inactive"}
    ]},
    {"smiles": "C#CCN(C)CCCOc1ccc(Cl)cc1Cl", "values": [
      {"measurement": "Potency", "setting": "[1]", "value": "17.4 µM (active)"},
      {"measurement": "Potency", "setting": "[2]", "value": "1.82 µM (active)"},
      {"measurement": "Potency", "setting": "[3]", "value": "8.49 µM (active)"}
    ]},
    {"smiles": "c1ccc(C(O[C@H]2CCCN(CCc3ccc4c(c3)OCO4)C2)c2ccccc2)cc1", "values": [
      {"measurement": "Potency", "setting": "[1]", "value": "15.5 µM (active)"},
      {"measurement": "Potency", "setting": "[2]", "value": "30.9 µM (active)"},
      {"measurement": "Potency", "setting": "[3]", "value": "0.535 µM (active)"}
    ]},
    {"smiles": "CNCCCN1c2ccccc2CCc2ccccc21", "values": [
      {"measurement": "Potency", "setting": "[1]", "value": "inactive"},
      {"measurement": "Potency", "setting": "[2]", "value": "inactive"}
    ]},
    {"smiles": "CCCCCCOC(=O)NC(=N)c1ccc(NCc2nc3cc(C(=O)N(CCC(=O)OCC)c4ccccn4)ccc3n2C)cc1", "values": [
      {"measurement": "Potency", "setting": "[1]", "value": "3.09 µM (active)"},
      {"measurement": "Potency", "setting": "[2]", "value": "inactive"},
      {"measurement": "Potency", "setting": "[3]", "value": "0.601 µM (active)"}
    ]},
    {"smiles": "O[C@@H](COc1cccc2ncccc12)CN1CCN(C2c3ccccc3[C@@H]3[C@H](c4ccccc42)C3(F)F)CC1", "note": "(stereo not given in full)", "values": [
      {"measurement": "Potency", "setting": "[1]", "value": "11 µM (active)"},
      {"measurement": "Potency", "setting": "[2]", "value": "15.5 µM (active)"},
      {"measurement": "Potency", "setting": "[3]", "value": "10.7 µM (active)"}
    ]}
  ]
}
